# Screening results from PubChem.
# Peg3 prom inh: reduces Peg3 promoter-driven luciferase expression in HeLa; inhibition, % at 20 µM; 360,000 compounds, 1.7% hits; HeLa PEG-Prom luciferase reporter, luminescence, overnight;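 active = inhibition of at least 50% at 20 µM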
# EWS-Fli inh: EWS/Fli transcriptional activity inhibition. A673 NR0B1-luciferase reporter, viability-normalised. AID 651661. inhibition, % at 12.6 µM. 350,000 compounds, 0.67% hits;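 active = mean inhibition of at least 50% after viability correction, with every replicate also passing that limit; inconclusive = mean reaches 50% but only one of two replicates passes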;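 also: firefly luciferase signal divided by Alamar Blue viability fluorescence both relative to DMSO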
# Shn3 inh set2: inhibitors of Schnurri-3 3'UTR reporter in osteoblasts | Clone20 osteoblast Shn3 3'UTR firefly luciferase, 24 h | inhibition, % at 12.5 µM | 360,000 compounds, 0.52% hits;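 active = mean inhibition of at least 75% with every replicate also reaching 75%; inconclusive = mean inhibition at least 75% but some replicate below; inactive = mean inhibition below 75%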;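 also: 0% = median of neutral control wells and 100% = pilot-screen positive control compound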
# PAX8 reporter: PAX8 transcriptional activity inhibition; RMG-I TPO-luciferase reporter, SteadyGlo, 24 h; inhibition, % at 12.6 µM; 360,000 compounds, 1.2% hits; AID 652154;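 active = mean replicate inhibition at least 60% with every replicate also reaching 60%; inconclusive = only one of the two criteria is met; inactive = mean below 60% and not all replicates reaching 60%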;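 also: luciferase light reporting Pax8 driven TPO promoter activity; plate controls were median of neutral control wells for no effect and mitoxantrone controls for full effect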
# ABHD5 PLIN5 PPI: ABHD5-PLIN5 protein interaction inhibition; Q00G26+Q8WTS1; Split G. princeps luciferase complementation, luminescence, 4 h; inhibition, % at 4 µM; 360,000 compounds, 0.78% hits; AID 602281;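 active = inhibition above the mean inhibition across every tested compound plus 3 SD, cut at about 22% in these data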;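 also: 0% = DMSO only wells and the 100% control is not disclosed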
# Target sequence (Q00G26 whole entry, looked up): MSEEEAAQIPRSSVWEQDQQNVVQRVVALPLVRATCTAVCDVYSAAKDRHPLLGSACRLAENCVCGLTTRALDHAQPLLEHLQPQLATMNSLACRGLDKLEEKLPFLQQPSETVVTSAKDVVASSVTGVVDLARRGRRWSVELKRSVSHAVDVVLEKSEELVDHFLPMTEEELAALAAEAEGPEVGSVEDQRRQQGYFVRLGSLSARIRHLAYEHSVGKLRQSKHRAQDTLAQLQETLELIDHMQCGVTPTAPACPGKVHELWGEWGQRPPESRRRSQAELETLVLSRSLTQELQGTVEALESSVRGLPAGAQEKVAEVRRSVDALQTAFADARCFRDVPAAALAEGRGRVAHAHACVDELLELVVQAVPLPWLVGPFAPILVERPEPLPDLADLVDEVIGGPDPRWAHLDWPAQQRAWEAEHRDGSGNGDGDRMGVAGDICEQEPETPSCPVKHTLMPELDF
# Target sequence (Q8WTS1 whole entry, looked up): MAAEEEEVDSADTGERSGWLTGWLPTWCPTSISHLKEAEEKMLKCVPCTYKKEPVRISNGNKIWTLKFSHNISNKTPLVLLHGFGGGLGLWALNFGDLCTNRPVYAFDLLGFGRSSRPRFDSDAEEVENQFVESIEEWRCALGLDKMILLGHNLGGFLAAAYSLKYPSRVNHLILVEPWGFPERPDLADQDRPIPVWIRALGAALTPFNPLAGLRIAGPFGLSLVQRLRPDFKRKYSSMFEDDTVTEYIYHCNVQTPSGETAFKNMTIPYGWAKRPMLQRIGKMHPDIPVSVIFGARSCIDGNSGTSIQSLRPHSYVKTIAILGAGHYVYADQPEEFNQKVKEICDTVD
# TRPM1 prom inh: inhibitors of MITF-driven TRPM1 promoter in melanoma cells | inhibition, % at 12.5 µM | 330,000 compounds, 0.83% hits | AID 488899 | SK-MEL-5 TRPM1 promoter luciferase, 24 h;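 active = mean inhibition across replicates of 60% or more, whatever share of single replicates reaches that level; inconclusive = some that reach 60%, reason not given; inactive = mean inhibition across replicates below 60%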
# * marks the source's active call; other numbers are inactive results; ? = inconclusive; . = not tested or not shown. An excerpt weighted towards active compounds, which were near 3% of everything screened.
SMILES,Peg3 prom inh,EWS-Fli inh,Shn3 inh set2,PAX8 reporter,ABHD5 PLIN5 PPI,TRPM1 prom inh
CO[C@@H]1CN(C)C(=O)c2ccc(NC(=O)c3ccc(-c4ccccc4)cc3)cc2OC[C@H](C)NC[C@@H]1C,.,14.0,.,64.6*,.,.
C/C=C/c1ccc2c(c1)O[C@H](CN(C)C(=O)Cc1cccnc1)[C@H](C)CN([C@@H](C)CO)S2(=O)=O,.,-9.1,.,-1.8,.,.
c1ccc2c(c1)CCN(c1ncnc3c1[nH]c1ccccc13)C2,29.9,.,89.0*,.,0.1,54.9
Cc1cc(Nc2ccc3c(c2)OCCO3)c2ccccc2n1,4.6,-8.3,3.0,87.9*,2.4,2.1
COc1ccccc1CNC(=O)C[C@H]1C[C@H]2c3cc(NC(=O)C4CCC4)ccc3O[C@H]2[C@H](CO)O1,.,15.3,.,-18.7,.,.
CN(/N=C/c1ccc(O)cc1O)c1nc(-c2ccccc2)cc(-c2ccccc2)n1,4.1,16.4,3.4,157.5*,-6.7,7.1
COc1ccc(Cc2[nH]n3c(=O)cc(C)nc3c2-c2ccccc2)cc1,15.6,18.4,44.9,9.9,2.2,22.1
CNc1ccccc1C(=O)OC(C)C(=O)Nc1ccc(Cl)cn1 (stereo not given),99.9*,25.6,-6.6,29.1,2.9,6.1
Cc1ccc(S(=O)(=O)Nc2cccc3c2O[C@@H](CN(C)Cc2ccccc2)[C@H](C)CN([C@H](C)CO)C3=O)cc1,.,1.0,.,-16.6,.,.
CCOC(=O)c1c(-n2cccc2)sc2c1CCCC2=O,51.4*,11.2,-25.5,-2.5,1.6,-2.6
C[C@@H]1CCCCO[C@H](CN(C)Cc2ccc(C(=O)O)cc2)[C@@H](C)CN([C@H](C)CO)C(=O)c2cc(NC(=O)Cc3ccccc3)ccc2O1,.,8.2,.,1.5,.,.
C[C@H]1CN([C@@H](C)CO)C(=O)c2cc(NC(=O)Nc3ccccc3)ccc2O[C@H]1CN(C)Cc1ccncc1,.,11.7,.,3.9,.,.
COC(=O)C1C(C(=O)OC)C1(c1ccccc1)c1ccccc1 (stereo not given),7.4,4.9,8.0,-16.7,2.1,11.2
COc1ccc(S(=O)(=O)Nc2ccc3c(c2)CC(=O)N([C@H](C)CO)C[C@H](C)[C@@H](CN(C)Cc2ccc(Cl)c(Cl)c2)O3)cc1,.,-0.3,.,75.3*,.,.
COc1ccc(NC(=O)Nc2ccc3c(c2)C(=O)N([C@@H](C)CO)C[C@@H](C)[C@@H](CN(C)S(=O)(=O)c2cn(C)cn2)OCCCC[C@H](C)O3)cc1,.,-26.5,.,3.2,.,.
O=C(Cn1ncc(Cl)c(Cl)c1=O)Nc1ccc2c(c1)OCO2,96.5*,48.9,65.5,89.4*,3.4,78.7*
COCc1cc(CNC(=O)C2CCC(=O)N(Cc3ccccc3F)C2)[nH]n1 (stereo not given),-1.6,-5.1,-4.8,0.7,-8.0,-3.0
COC1=C(Nc2ccc(C)cc2)C(=O)c2ccccc2C1=O,-168.7,-131.3,-30.5,30.7,-32.4,25.4
C[C@@H]1CN([C@H](C)CO)C(=O)Cc2cc(NS(=O)(=O)c3ccc(Cl)cc3)ccc2O[C@H]1CN(C)Cc1ccc(Cl)c(Cl)c1,.,-3.7,.,-1.6,.,.
COC(=O)c1c2oc(c1C(=O)OC)C(=O)N[C@H](Cc1ccccc1)Cn1cc(nn1)[C@@H](Cc1ccccc1)NC(=O)N[C@@H](CO)CC2,.,-12.0,.,-6.1,.,.
C[C@@H]1CN([C@H](C)CO)C(=O)c2cc(C#CC3(O)CCCC3)cnc2O[C@H]1CN(C)C,.,-3.8,.,.,.,.
N#Cc1c(Nc2ccccc2)[n+]([O-])c2ccc(Cl)cc2[n+]1[O-],-34.5,-4.6,83.8,37.2,-0.2,72.0*
COc1ccc(C(NC(=O)/C=C\c2ccco2)c2ccc(OC)c(OC)c2)cc1 (stereo not given),1.5,.,-6.1,.,22.2*,-2.4
CCCCn1c(N)c(N(CCC(C)C)C(=O)COC(=O)c2ccc([N+](=O)[O-])s2)c(=O)[nH]c1=O,30.8,6.4,-4.9,90.6*,2.5,80.1*
CCOC(=O)c1c(NC(=O)COC(=O)/C=C/c2ccco2)sc2c1CC(C)(C)NC2(C)C,-7.7,-9.5,-19.0,6.7,0.8,11.0
SMILES,Peg3 prom inh,EWS-Fli inh,Shn3 inh set2,PAX8 reporter,ABHD5 PLIN5 PPI,TRPM1 prom inh
O=C1O/C(=C/c2ccccc2)c2ccccc21,-8.2,8.3,-43.3,-34.3,-3.4,-60.0
COc1cccc2c1C(=O)c1c(O)c3c(c(O)c1C2=O)CC(O)(C(=O)CO)CC3OC1CC(N(C)C)C(O)C(C)O1 (stereo not given),92.7*,63.8*,96.9*,112.0*,8.7,69.1*
O=C(Nc1ccc(Cl)cc1)c1cc2c(cc1O)[nH]c1ccccc12,53.6*,15.2,-20.8,-5.8,-5.5,2.8
COc1ccc2nc3cc(Cl)ccc3c(Nc3cc(CN4CCCC4)c(O)c(CN4CCCC4)c3)c2n1,96.6*,42.9,-9.0,18.7,5.3,.
COCC(=O)N1[C@H](C(=O)N2CCOCC2)[C@@H](CO)[C@@H]2Cn3c(ccc(C4=CCCCC4)c3=O)[C@@H]21,.,-15.7,.,-21.2,.,.
CSc1nc(N2CCN(Cc3ccc4c(c3)OCO4)CC2)c2ccccc2n1,9.1,.,85.9*,.,10.2,11.3
Cc1cccc(C(=O)N[C@H](C(=O)Nc2ncc(C)s2)C(C)C)c1,59.8*,37.2,-10.1,70.4*,1.4,-9.2
COc1ccccc1/C=C/C(=O)Nc1cccnc1Cl,-203.6,-88.3,-62.0,-154.5,4.0,-66.0
Cc1cc(C)cc(OCC(O)CN2CCC(CN3C(=O)c4cccc5cccc(c45)C3=O)CC2)c1 (stereo not given),75.2*,28.8,72.6,67.4*,15.3,71.5*
OCCOCCN1CCN(C(c2ccccc2)c2ccc(Cl)cc2)CC1 (stereo not given),-1.5,-13.3,8.3,-10.0,3.3,5.1
CC(=O)N1CC[C@@H]2[C@H](CO)Nc3ccc(C#Cc4cccnc4)cc3[C@@H]21,.,-6.0,.,-18.8,.,.
C=CCNC(=O)c1oc2ccc(S(=O)(=O)N3CCC4(CC3)OCCO4)cc2c1C,12.0,.,4.0,0.2,0.2,-1.2
CCOc1ccc(-n2c(-c3ccc(Cl)cc3)c[n+]3c2SCC3)cc1,3.3,23.4,68.3,86.3*,0.5,58.1
O=C(NCCCN1CCOCC1)C(=O)N/N=C/c1c2ccccc2cc2ccccc12,70.4*,.,13.3,71.9*,2.9,20.6
N=c1n(CC(=O)c2ccc([N+](=O)[O-])cc2)c2ccccc2n1Cc1ccccc1Cl,85.0*,10.4,6.0,4.4,10.2,79.1*
C[C@H]1CN([C@@H](C)CO)C(=O)Cc2cc(NC(=O)CCN3CCOCC3)ccc2O[C@H]1CN(C)CC1CCCCC1,.,7.3,.,.,.,.
COCC#Cc1ccc2c(c1)O[C@H](CN(C)C(=O)CC1CC1)[C@H](C)CN([C@@H](C)CO)S2(=O)=O,.,12.1,.,.,.,.
O=S(=O)(c1ccccc1F)N1CC[C@@H]2[C@@H](CO)Nc3ccc(-c4ccc(F)cc4)cc3[C@@H]21,.,?,.,12.3,.,.
COc1ccccc1NC(=O)c1cc2c(CO)cnc(C)c2oc1=Nc1ccc(OC)c(OC)c1,56.3*,15.8,18.6,14.9,-16.3,14.2
O=C(Cn1ncc(Cl)c(Cl)c1=O)NC(=O)NC1CCCCC1,89.3*,62.2*,73.6,91.4*,14.0,115.2*
Cc1ccc(S(=O)(=O)Nc2ccc3c(c2)nc(CCN2CCN(c4ccccn4)CC2)n3C)cc1,28.6,13.3,11.5,21.0,12.8,0.7
CCn1cc(CNCc2cn(C)nc2-c2ccc(C3CCCCC3)cc2)cn1,67.7*,1.9,-4.3,-10.7,9.9,3.5
Clc1ccc(OCCCNCc2ccccc2)c2ccccc12,93.0*,20.9,5.1,5.5,9.5,6.1
COc1ccc(N2C3=C(CC4=C2CC(C)(C)CC4=O)C(=O)CC(C)(C)C3)cc1,-14.6,46.3,-20.5,.,9.6,86.9*
CC(C)CC#Cc1ccc2c(c1)O[C@H](CN(C)Cc1ccc(C(=O)O)cc1)[C@@H](C)CN([C@H](C)CO)S2(=O)=O,.,2.3,.,79.7*,.,.
Cc1cc(C)c(OCCCCNCc2ccccc2)c(Cl)c1,53.4*,.,48.9,.,-6.3,13.7
